Test results from PubChem BioAssay (NCATS).
Several values for one entry are separate records, joined by “and”; a condition that tells them apart may be missing. Equal values may be shown once. Inconclusive results are not listed. Activity calls are given as the source filed them. Unless noted, calls come from the whole dose curve; as a rule, active = well fitted curve in the direction sought with a large enough effect; inconclusive = small, poorly fitted or top-dose-only effect, or another doubt; inactive = no such curve, though single readings can be large; an effect the other way counts as inactive or inconclusive.

Key:
[1] = Cellular Toxicity (caspase-3) HepG2 (AID 654);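 note: cells exposed to compound for 16 hours before reading; 0% = DMSO alone and 100% = caspase signal from 100 µM tamoxifen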
Outline: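 Cells plated 5 hr at 37 °C, compound added, incubated 16 hr at 37 °C. Caspase-Glo 3/7 reagent followed, 20 min at room temperature, then luminescence read. Activation scored as signal increase; AC50 from Hill fit.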

[2] = Cellular Toxicity (caspase-3) HUV-EC-C (AID 656);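 note: 0% = DMSO basal and 100% = 100 µM tamoxifen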
Outline: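 Luminescent Caspase-Glo 3/7 readout after 16 h, 37 °C compound exposure of HUV-EC-C endothelial cells, 1000 per well, complete medium. AC50 derived by Hill fitting, with DMSO as baseline and 100 uM tamoxifen as full activation.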

[3] = Cellular Toxicity (caspase-3) SHSY5Y (AID 657)
Outline: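 Luminescent Caspase-Glo 3/7 read-out, 1 hr room temperature, follows 16 hours of compound treatment of SH-SY5Y cells at 37 °C. Normalization: DMSO basal, 10 uM staurosporine as 100%; AC50 values from Hill-equation concentration-response fits.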

[4] = Cellular Toxicity (caspase-3) BJ (AID 658);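 note: 0% = DMSO basal and 100% = 10 µM staurosporine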
Outline: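 BJ human foreskin fibroblasts, 1000 cells/well, treated 16 hours at 37 °C in complete medium; caspase 3/7 activity by Caspase-Glo luminescence after 1 hr at room temperature. Normalized to DMSO and 10 uM staurosporine; AC50 from Hill fits.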

[5] = Cellular Toxicity (caspase-3) Mesangial (AID 660);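 note: combined caspase 3 and 7 activity read by Caspase-Glo luminescence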
Outline: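 Mesangial cells, 1000/well, 5 h settle at 37 °C; compound 16 h, 37 °C; Caspase-Glo 3/7 reagent 20 min RT; luminescence. Norm.: DMSO = 0%, tamoxifen 100 uM = 100%. AC50, Hill fit.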

[6] = Cellular Toxicity (caspase-3) SK-N-SH (AID 661);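 note: 0% = DMSO basal and 100% = 10 µM staurosporine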
Outline: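 Human neuroblastoma SK-N-SH, 1500 cells/well, 5 hr pre-incubation, then compound 16 hr, 37 °C. Caspase-Glo 3/7 reagent, 1 hr RT, luminescence. Norm. to DMSO/10 uM staurosporine; Hill-fit AC50.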

[7] = Cellular Toxicity (caspase-3) H-4-II-E (AID 663); details: Potency: caspase-3 activation;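 note: cells exposed to compound for 16 hr before readout; 0% = DMSO basal and 100% = 100 µM tamoxifen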
Outline: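 Rat hepatoma H-4-II-E cells (1500/well) plated 5 hr, then exposed to compound titrations for 16 hr at 37 °C. Caspase-Glo 3/7 luminescence read after 20 min at RT; data normalized to DMSO and 100 uM tamoxifen, AC50 from Hill fits.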

[8] = Cellular Toxicity (caspase-3) N2a (AID 665);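 note: compound exposure lasted 16 h at 37 °C before readout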
Outline: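 N2a cells, 1500/well, 5 h settle at 37 °C; cpd 16 h, 37 °C; Caspase-Glo 3/7, 1 h RT; luminescence. Norm: DMSO = 0, 10 uM staurosporine = 100%. AC50, Hill fit.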

[9] = Cell Viability - LYMP2-001 (AID 921);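 note: series mostly up to about 92 µM; 0% = DMSO only and full inhibition = tetraoctylammonium bromide control wells; nearly all actives have a fitted effect of over 70% in size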
Outline: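 Cellular ATP loss read by luciferase luminescence after 24 h compound exposure at 37 C in complete medium. LYMP2-001 lymphoblastoid cells, 2500/well; qHTS concentration-response data fitted with Hill equation for AC50.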

[10] = Cell Viability - LYMP1-002 - Assay at 16 hr (AID 948);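 note: 0% = DMSO alone and full effect = 92 µM tetraoctylammonium bromide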
Outline: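 ATP luminescence (CellTiter-Glo) was measured after 16 hr compound exposure at 37 C of 2500 lymphoblastoid LYMP1-002 cells per well. Concentration-response curves were fitted with the Hill equation to give AC50.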

[11] = MultiTox-Fluor Cytotoxicity Assay - LYMP1-003 - Dead Cells (AID 961);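 note: 0% = DMSO and 100% = tetraoctylammonium bromide; nearly all actives have a fitted effect of over 70% in size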
Outline: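 Acute toxicity is scored as increased dead-cell protease activity in human lymphoblastoid LYMP1-003 cells after 16 h compound exposure in complete culture medium. Activity is normalized to DMSO basal and 15 uM tetraoctylammonium bromide as full response.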

[12] = MultiTox-Fluor Cytotoxicity Assay - LYMP1-003 - Live Cells (AID 962);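 note: 0% = DMSO only and full loss = 92 µM tetraoctylammonium bromide; cytotoxic hits lower the live-cell protease signal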
Outline: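 qHTS, 1536-well; 2500 cells/well LYMP1-003; 5 hr 37 C settle; cpd 16 hr 37 C; MultiTox-Fluor reagent 60 min RT; live-cell protease fluor. 405/510; Hill-fit AC50; tetraoctylammonium bromide pos. ctrl.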

[13] = Cell Viability - LYMP2-013 (AID 970);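 note: series mostly up to about 92 µM; 0% = DMSO only and full inhibition = tetraoctylammonium bromide control; nearly all actives have a fitted effect of over 55% in size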
Outline: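 qHTS; 2500 lymphoblastoid cells/well; 5 hr 37 C settle; cpd 24 hr 37 C; CellTiter-Glo, 30 min RT; luminescence. AC50 = Hill fit.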

[14] = Cell Viability - LYMP2-023 (AID 975);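 note: cellular ATP measured by luciferase luminescence as viability proxy; series mostly up to about 92 µM; cells exposed to compound for 24 hours at 37 °C; plate controls were DMSO only for no effect and 92 µM tetraoctylammonium bromide control for full effect; nearly all actives have a fitted effect of over 55% in size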
Outline: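 2500 cells/well, 5 hr 37 C; cpd 24 hr 37 C; CellTiter-Glo, 30 min RT; luminescence. qHTS conc-response, Hill fit -> AC50. Pos ctrl tetraoctylammonium bromide.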

[15] = Cell Viability - LYMP2-025 (AID 976);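 note: series mostly up to about 92 µM; plate controls were DMSO only for no effect and tetraoctylammonium bromide control for full effect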
Outline: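 Seed 2500 LYMP2-025 cells/well; 5 hr at 37 C; add compound; 24 hr at 37 C; add CellTiter-Glo; 30 min RT; read luminescence. AC50 from Hill-modelled concentration-response.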

[16] = Cell Viability - LYMP2-007 (AID 979);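 note: cells exposed to compound for 24 h before reading; 0% = DMSO only and the negative end = 92 µM tetraoctylammonium bromide; nearly all actives have a fitted effect of over 60% in size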
Outline: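 Luminescent ATP signal (CellTiter-Glo) serves as the viability read-out after 24 hr compound treatment of lymphoblastoid cells in complete medium at 37 C. Concentration-response data were fitted to the Hill equation to give AC50 values.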

[17] = Cell Viability - LYMP2-008 (AID 980); note: % is set by controls: 0 for no effect and ±100 for the full control effect; nearly all actives have a fitted effect of over 60% in size
Outline: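 qHTS, human lymphoblastoid line, 2500 cells/well; 5 hr preincubation, 24 hr compound, 37 C. CellTiter-Glo ATP luminescence. AC50 via Hill equation. Tetraoctylammonium bromide positive control.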

[18] = Cell Viability - LYMP2-026 (AID 989); note: % is set by controls: 0 for no effect and ±100 for the full control effect; nearly all actives have a fitted effect of over 50% in size
Outline: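 Luminescent ATP signal (CellTiter-Glo, 30 min room temperature) measures viable lymphoblastoid cells after 24 hr compound treatment at 37 C. Decreased ATP reflects acute toxicity; AC50 values come from Hill-equation modeling.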

[19] = qHTS Assay for Identification of Small Molecule Inducers of Hypoxia Response (AID 2120; active = well fitted curve in the direction sought with a large enough effect in the signal ratio, with a control signal flat, not every such curve was filed as active; the % refers to the signal ratio; note: 0% is about no effect)
Outline: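 ME-180 HRE-bla cells plated in Opti-MEM/0.5% dialyzed FBS, rested 4-5 h, then dosed with compound titrations by pin tool. After 17 h at 37 degrees C, CCF4 dye loaded 2.5 h at RT; 460/530 nm ratio gave %Activity and AC50.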

[20] = qHTS assay for cell viability of HEK293 cells (AID 743288); details: ATP luminescence (CellTiter-Glo), 18 h, stronger effect = lower value; note: % is set by controls: 0 for no effect and ±100 for the full control effect; nearly all actives have a fitted effect of over 50% in size
Outline: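 Total intracellular ATP, measured with a luciferase-coupled reagent, indicates the number of viable HEK293 cells. Exposure to test chemicals lasts 18 h at 37 C in 1,536-well format at 2,000 cells/well.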

Cc1coc2c1CCC(C)C2 (stereo not given)
inactive: outcome [1] | outcome [2] | outcome [3] | outcome [4] | outcome [5] | Potency [6] | Potency [7] | outcome [8] | Potency [9] | outcome [10] | Potency [11] | outcome [12] | Potency [13] | Potency [14] | Potency [15] | Potency [16] | Potency [17] | Potency [18] | Potency [19] | max response [20] 2.25%

ClCC(Br)CBr (stereo not given)
inactive: outcome [1] | outcome [2] | outcome [3] | outcome [4] | outcome [5] | Potency [6] | Potency [7] | outcome [8] | Potency [9] | outcome [10] | Potency [11] | outcome [12] | Potency [13] | Potency [14] | Potency [15] | Potency [16] | Potency [17] | Potency [18] | Potency [19] | max response [20] -7.97%

O=[N+]([O-])CCO
inactive: outcome [1] | outcome [2] | outcome [3] | outcome [4] | outcome [5] | Potency [6] | Potency [7] | outcome [8] | Potency [9] | outcome [10] | Potency [11] | outcome [12] | Potency [13] | Potency [14] | Potency [15] | Potency [16] | Potency [17] | Potency [18] | Potency [19] | max response [20] -4.92%

ClCCCCl
inactive: outcome [1] | outcome [2] | outcome [3] | outcome [4] | outcome [5] | Potency [6] | Potency [7] | outcome [8] | Potency [9] | outcome [10] | Potency [11] | outcome [12] | Potency [13] | Potency [14] | Potency [15] | Potency [16] | Potency [17] | Potency [18] | Potency [19] | max response [20] 2.44%

CCCCOC(=O)c1ccccc1N
inactive: outcome [1] | outcome [2] | outcome [3] | outcome [4] | outcome [5] | Potency [6] | Potency [7] | outcome [8] | Potency [9] | outcome [10] | Potency [11] | outcome [12] | Potency [13] | Potency [14] | Potency [15] | Potency [16] | Potency [17] | Potency [18] | Potency [19] | max response [20] -7.97%

Nc1ccc(Oc2ccc(N)cc2)cc1
inactive: outcome [1] | outcome [2] | outcome [3] | outcome [4] | outcome [5] | Potency [6] | Potency [7] | outcome [8] | Potency [9] | outcome [10] | Potency [11] | outcome [12] | Potency [13] | Potency [14] | Potency [15] | Potency [16] | Potency [17] | Potency [18] | Potency [19] | max response [20] -1.7% and -3.88%

CC(C)(Cl)[N+](=O)[O-]
inactive: outcome [1] | outcome [2] | outcome [3] | outcome [4] | outcome [5] | Potency [6] | Potency [7] | outcome [8] | Potency [9] | outcome [10] | Potency [11] | outcome [12] | Potency [13] | Potency [14] | Potency [15] | Potency [16] | Potency [17] | Potency [18] | Potency [19] | max response [20] 8.03%

CC(C#N)CCC#N (stereo not given)
inactive: outcome [1] | outcome [2] | outcome [3] | outcome [4] | outcome [5] | Potency [6] | Potency [7] | outcome [8] | Potency [9] | outcome [10] | Potency [11] | outcome [12] | Potency [13] | Potency [14] | Potency [15] | Potency [16] | Potency [17] | Potency [18] | Potency [19] | max response [20] -7.04%

CNC(=O)O/N=C/C(C)(C)S(C)=O (stereo not given)
inactive: outcome [1] | outcome [2] | outcome [3] | outcome [4] | outcome [5] | Potency [6] | Potency [7] | outcome [8] | Potency [9] | outcome [10] | Potency [11] | outcome [12] | Potency [13] | Potency [14] | Potency [15] | Potency [16] | Potency [17] | Potency [18] | Potency [19] | max response [20] 0.711% and -4.36%

COC(=O)Nc1nc2ccccc2[nH]1
inactive: outcome [1] | outcome [2] | outcome [3] | outcome [4] | outcome [5] | Potency [6] | Potency [7] | outcome [8] | outcome [10] | Potency [11] | outcome [12] | Potency [13] | Potency [14] | Potency [15] | Potency [16] | Potency [18] | Potency [19] | max response [20] -9.84% and -19.2%

CC(C)(C)OOC(=O)c1ccccc1
inactive: outcome [1] | outcome [2] | outcome [3] | outcome [4] | outcome [5] | Potency [6] | Potency [7] | outcome [8] | outcome [10] | Potency [11] | outcome [12] | Potency [13] | Potency [14] | Potency [15] | Potency [16] | Potency [17] | Potency [18] | Potency [19] | max response [20] 7.08% and -4.29%

Clc1ccc(C(Cl)(Cl)Cl)cc1Cl
inactive: outcome [1] | outcome [2] | outcome [3] | outcome [4] | outcome [5] | Potency [6] | Potency [7] | outcome [8] | Potency [9] | outcome [10] | Potency [11] | outcome [12] | Potency [13] | Potency [14] | Potency [16] | Potency [17] | Potency [18] | Potency [19] | max response [20] 4.98%

O=C(O)CBr
inactive: outcome [1] | outcome [2] | outcome [3] | outcome [4] | outcome [5] | Potency [6] | Potency [7] | outcome [8] | Potency [9] | outcome [10] | Potency [11] | outcome [12] | Potency [13] | Potency [14] | Potency [15] | Potency [16] | Potency [17] | Potency [18] | Potency [19] | max response [20] 6.1%

Nc1cc(Cl)ccc1O
inactive: outcome [1] | outcome [2] | outcome [3] | outcome [4] | outcome [5] | Potency [6] | Potency [7] | outcome [8] | Potency [9] | outcome [10] | outcome [12] | Potency [13] | Potency [14] | Potency [15] | Potency [16] | Potency [17] | Potency [18] | Potency [19] | max response [20] -15.2%
